Three molecules from PubChem BioAssay AID651598 (Sanford-Burnham Center for Chemical Genomics, 2012) can be followed below.

SMILES strings stand for the structures. Values joined by “and” are separate entries in the source; they are usually repeats but may differ in a detail not shown here. Identical values can stand only once.

In the experiment the target is Apelin receptor (Homo sapiens) (UniProt P35414). As to the kind of experiment: apelin receptor (APJ) antagonists, SAR follow-up, counter-screen for CXCR6 antagonist project, cell-based, beta-arrestin, DiscoveRx, panel, CHO-K1 (AID 651598). Particulars: CHO-K1 PathHunter beta-arrestin luminescence, antagonist mode; run 4, at 80 µM (top of the series). (In general: The purpose of a counterscreen is to sort out artefacts and off-target activity.)
Chain of Apelin receptor (Homo sapiens) (P35414 whole entry, looked up): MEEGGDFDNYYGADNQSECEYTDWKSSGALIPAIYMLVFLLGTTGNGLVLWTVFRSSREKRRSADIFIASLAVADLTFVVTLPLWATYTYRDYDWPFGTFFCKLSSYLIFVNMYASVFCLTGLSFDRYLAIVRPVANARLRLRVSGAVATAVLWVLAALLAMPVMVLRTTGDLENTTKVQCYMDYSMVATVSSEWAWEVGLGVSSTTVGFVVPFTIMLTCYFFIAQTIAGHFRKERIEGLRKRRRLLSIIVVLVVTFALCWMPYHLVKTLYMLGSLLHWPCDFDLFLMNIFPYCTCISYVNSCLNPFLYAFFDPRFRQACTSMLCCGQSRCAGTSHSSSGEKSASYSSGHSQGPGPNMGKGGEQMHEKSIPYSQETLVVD
By inhibition is commonly meant the change of the read-out against control, counted positive when it falls. For the molecule `COc1cc(C(=O)NC2CCN(CC(=O)Nc3ccccc3)CC2)cc(OC)c1OC`, the inhibition is -1.54%.

Take `COc1cc(C(=O)NC2CC3CCC(C2)N3CC(=O)Nc2ccccc2)cc(OC)c1OC` (stereo not drawn): the inhibition was -13.5% and 16.7%. Take `COc1cc(C(=O)NC2CC3CCCC(C2)N3CC(=O)Nc2ccccc2)cc(OC)c1OC` (stereo not drawn): the inhibition is 17% and 11.6% and 7.8%.
